The values below come from PubChem BioAssay (NCI).

Each structure is given as a SMILES string. About 83,000 compounds went through this panel and 20% of them were active in at least one assay; those are over-represented in the sample as a whole.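 Step 1: grow cells in 96-well plates. Step 2: add test compound at a single concentration. Step 3: incubate 48 h. Step 4: record percent growth.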 A number with no mark means an inactive call. Calls of active or inactive are those of the source. Rule for the calls: active = growth percent below 10; inactive = the rest.

Among the test systems are T-47D breast; BT-549 breast; MDA-MB-435 melanoma; SW-620 colon; MCF7 breast; HCT-116 colon; HCC-2998 colon; KM12 colon.
Holding throughout (assay): NCI-60 one-dose screen, 48 h (100 = growth as untreated, 0 = no growth, -100 = all killed)
Holding throughout (conditions): 10 µM unless noted

For `COc1ccc(C2=NN(C(N)=S)C(c3ccc4c(c3)OCO4)C2)cc1` (stereo not given), the growth in the test on T-47D breast was 36.7%; in the test on BT-549 breast, -2.03% (active); with MDA-MB-435 melanoma, 3.04% (active); with SW-620 colon it was 1.46% (active); in the test with MCF7 breast, 10.5%; in the test on HCT-116 colon, 1.71% (active). For the same compound, the growth with HCC-2998 colon is -24.7% (active); with KM12 colon it was 2.57% (active).
On to `COc1cc(/C=C/C(=O)C(C(=O)/C=C/c2ccc(OC(=O)CCNc3nnc(C)s3)c(OC)c2)C(=O)CCNc2nnc(C)s2)ccc1OC(=O)CCNc1nnc(C)s1`, for which the growth is 41.4% in the test with T-47D breast; -44% (active) in the test with BT-549 breast; -27.5% (active) in the test with MDA-MB-435 melanoma; -19.5% (active) in the test on SW-620 colon; 8.2% (active) in the test with MCF7 breast; -31.6% (active) in the test on HCT-116 colon. Also, the results for the growth with HCC-2998 colon and with KM12 colon were -46.7% (active) and -39.2% (active), respectively.
For the compound `COc1cc(NC(C)CCCN)c2nc(C)ccc2c1Oc1ccc(F)cc1` (stereo not given), the growth in the test on T-47D breast was 87.4%; in the test on BT-549 breast, 70.5%; in the test on MDA-MB-435 melanoma it was 104%; in the test on SW-620 colon, 67%; with MCF7 breast it was 62.1%; in the test on HCT-116 colon, 33.9%. Moreover, the growth in the test with HCC-2998 colon was 21.6%; in the test with KM12 colon, 78.9%.
On to `COCCOCCOCCOCCOc1ccc2c(c1)C(=O)c1nc3ncccc3c(=O)n1-2`, for which the growth with T-47D breast is 11.3%; in the test on BT-549 breast it was -95.7% (active); with MDA-MB-435 melanoma it was -100% (active); in the test with SW-620 colon, -100% (active); in the test on MCF7 breast it was -64.6% (active); in the test with HCT-116 colon, -32.7% (active). The growth with HCC-2998 colon is -68.1% (active); in the test on KM12 colon it was -57% (active).
For `COP(=O)(OC)C(c1ccc(O)cc1)(c1ccc(O)cc1)c1ccc(O)cc1`, the growth with T-47D breast is 104%; in the test with BT-549 breast, 133%; with MDA-MB-435 melanoma, 118%; in the test with SW-620 colon, 97.3%; in the test on MCF7 breast it was 109%; in the test on HCT-116 colon it was 82.7%. Moreover, the growth in the test on HCC-2998 colon was 127%; with KM12 colon it was 113%.
As for `CC(C)N(Cc1ccccc1)c1c(S)ssc1=S`, the growth is 18.2% in the test with T-47D breast; -4.86% (active) with BT-549 breast; 11.8% with MDA-MB-435 melanoma; 9.47% (active) in the test on SW-620 colon; 3.04% (active) in the test on MCF7 breast; 5.93% (active) in the test on HCT-116 colon. Besides, the growth in the test with HCC-2998 colon is 24.8%; with KM12 colon it was 11.5%.
In the case of `COc1ccc2c3c(ccc2c1)C(=O)/C(=C\O)CC3`, the growth with T-47D breast was 80.8%; in the test on BT-549 breast, 105%; in the test with MDA-MB-435 melanoma, 111%; in the test on SW-620 colon it was 105%; in the test with MCF7 breast it was 102%; with HCT-116 colon, 88.1%. Besides, the growth was 104% in the test on HCC-2998 colon and 99.5% in the test on KM12 colon.
For `CCOC(=O)c1sc(NC(=O)COc2cccc(/C=C3\CCc4cc(OC)ccc4C3=O)c2)nc1C`, the growth in the test with T-47D breast is 84.8%; with BT-549 breast it was -23.3% (active); with MDA-MB-435 melanoma, 8.01% (active); in the test with SW-620 colon, 36.4%; in the test on MCF7 breast, 18.9%; with HCT-116 colon, 46.5%. For the same compound, the growth in the test with HCC-2998 colon is 32.3%; with KM12 colon it was 34.7%.
Turning to `O=C(CN1CCN(c2ccc(Cl)cc2)CC1)N1CCN(c2nnc(-c3ccccc3)c(-c3ccccc3)n2)CC1`, the growth in the test on T-47D breast was 19.7%; in the test on BT-549 breast, 44.9%; in the test with MDA-MB-435 melanoma, 48.8%; in the test on SW-620 colon, 46.9%; in the test with MCF7 breast it was 20.9%; in the test with HCT-116 colon it was 16.7%. The values for the growth in the test with HCC-2998 colon and with KM12 colon were 56.9% and 36.6%, respectively.
Regarding `N#Cc1c(-c2ccccc2)cc(-c2ccccc2)n(CCCCCCC(=O)O)c1=O`, the growth is 91.1% with T-47D breast; 101% in the test on BT-549 breast; 102% with MDA-MB-435 melanoma; 103% in the test with SW-620 colon; 67.9% in the test with MCF7 breast; 98.5% in the test with HCT-116 colon. Further, the growth is 111% in the test with HCC-2998 colon and 98.9% with KM12 colon.
As to `C=C1CCC2C(C)(COC(=O)CC)C(OC(=O)CC)CCC2(C)C1C/C=C1/C(=O)OCC1OC(=O)CC` (stereo not given), the growth in the test on T-47D breast is -51.9% (active); with BT-549 breast it was 83.6%; with MDA-MB-435 melanoma, 2.16% (active); in the test on SW-620 colon, -62.2% (active); in the test with MCF7 breast, -35.1% (active); with HCT-116 colon, -100% (active). Further, the growth in the test with HCC-2998 colon was -65.8% (active); in the test on KM12 colon it was 3.97% (active).
Take `COc1cc2c(cc1OC)C(=O)/C(=C/c1cccc(OCC(=O)c3ccccc3)c1)C2`: the growth with T-47D breast was 55.2%; in the test on BT-549 breast, 49.4%; with MDA-MB-435 melanoma it was 110%; in the test with SW-620 colon, 74.6%; in the test with MCF7 breast it was 60.7%; with HCT-116 colon, 64.6%. Besides, the growth was 111% with HCC-2998 colon and 170% in the test on KM12 colon.
Take `Cc1ccc(/C=C(/C#N)n2nnc3ncccc32)cc1`: the growth in the test with T-47D breast is 5.39% (active); in the test on BT-549 breast it was 11.3%; in the test with MDA-MB-435 melanoma, -52.9% (active); with SW-620 colon, 9.59% (active); with MCF7 breast it was 14.5%; in the test on HCT-116 colon, 4.5% (active). Further, the growth in the test with HCC-2998 colon is 15.7%; in the test with KM12 colon it was 24.6%.
Consider `Nc1c(C(=O)Nc2cccc(Cl)c2)sc2nc3c(cc12)C(O)CCC3` (stereo not given), for which the growth in the test with T-47D breast was 52.3%; in the test on BT-549 breast, 56%; with MDA-MB-435 melanoma it was -37.5% (active); in the test on SW-620 colon, 43.9%; in the test with MCF7 breast, 17.8%; in the test on HCT-116 colon, 19.1%. The growth is 24.9% in the test on HCC-2998 colon and 26.9% in the test on KM12 colon.
As to `COc1cc(C2CC(c3ccc(C)cc3)=NN2C=O)ccc1OCCN(C)C` (stereo not given), the growth in the test on T-47D breast was 90.6%; in the test on BT-549 breast it was 80.7%; in the test on MDA-MB-435 melanoma, 102%; with SW-620 colon, 96.5%; with MCF7 breast, 92.5%; in the test with HCT-116 colon, 88.9%. For the same compound, the growth in the test with HCC-2998 colon was 98.4%; with KM12 colon, 101%.
